Rows were chosen to be rich in hits. Some 2.2% of all compounds tested hit in one or more screens of this group.
aSyn yeast inh = inhibitors of alpha-synuclein toxicity in yeast; Yeast expressing alpha-synuclein, growth rescue, BacTiter-Glo, 24 h; Potency, µM (highest dose often 46.1 µM), for the others: at the highest dose growth rescue (activation), usual class: activators; actives 0.14% (n = 370,000); AID 652106; note: % of control where 0% means no effect; nearly all actives have a fitted effect of over 65% in size
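Readout is rescue of growth in alpha-synuclein-expressing yeast, so inhibitors of toxicity appear as activators. Growth after 24 hr at 30 deg C in galactose medium is quantified by luminescence.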
TDP43 rescue = TDP-43 toxicity inhibition in yeast. TDP-43 expressing yeast growth rescue, BacTiter-Glo, 24 h. Potency, µM (top dose mostly 46.1 µM), for the others: at the highest dose growth rescue (activation), hits mostly activators. actives 1.8% (n = 410,000). AID 652104; note: % of control where 0% means no effect; nearly all actives have a fitted effect of over 50% in size
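Growth rescue of TDP-43-toxic yeast measured as ATP luminescence (BacTiter-Glo). Cells grown to mid-log in raffinose, induced in galactose at OD600=0.02, exposed to compound 24 hr at 30 deg C.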
Mito fusion act = inhibitors of mitochondrial division or activators of mitochondrial fusion; S. cerevisiae fusion-defective mutant growth rescue, CellTiterGlo 48 h; AID 485298; Potency, µM (doses to about 46.1 µM), without a hit: top-dose growth rescue (activation), hits mostly activators; actives 0.23% (n = 320,000); note: % of control where 0% means no effect; nearly all actives have a fitted effect of over 45% in size
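Growth-rescue viability read-out: after 48 h at the non-permissive 37C in glycerol/ethanol YPEG, yeast mitochondrial fusion mutants are measured by CellTiterGlo luminescence; compounds (23 nl pinned per well) restoring growth score as division inhibitors or fusion activators.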
Abeta yeast res = A-beta toxicity reversal in yeast; yeast expressing A-beta42, growth rescue, OD600, 48 h; response scale: 0% DMSO, 100% iron-clioquinol control; actives 0.063% (n = 410,000); Potency, µM (series often up to 46.1 µM), usual class: activators; AID 1347071; note: nearly all actives have a fitted effect of over 55% in size
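Yeast growth medium received pinned compounds, then yeast cells expressing toxic A-beta were added; plates incubated at 30 C for 48 hr. Growth read as absorbance at 600 nm, normalized to DMSO and equimolar FeCl3 plus clioquinol controls.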
ERG-DNA inh = ERG Ets/DNA interaction inhibition. actives 0.028% (n = 370,000). AID 624246. Potency, µM (titrated, usually from 76.9 µM), without a hit: top-dose FP activity, negative = inhibition, hits mostly inhibitors. fluorescence polarization, His-ERG Ets domain / labelled DNA. P11308; active = well fitted inhibition curve with a large enough effect in the polarisation, with a control signal flat; inconclusive = small, poorly fitted or top-dose-only effect, or effect the other way, or a change in a side signal; inactive = no such curve, though single readings can be large or run the other way; the % refers to the polarisation;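 note: polarization taken with two DNA probes labelled with fluorescein and Texas red; % of control where 0% means no effect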
Target sequence (P11308 whole entry, looked up, the tested form may be a part): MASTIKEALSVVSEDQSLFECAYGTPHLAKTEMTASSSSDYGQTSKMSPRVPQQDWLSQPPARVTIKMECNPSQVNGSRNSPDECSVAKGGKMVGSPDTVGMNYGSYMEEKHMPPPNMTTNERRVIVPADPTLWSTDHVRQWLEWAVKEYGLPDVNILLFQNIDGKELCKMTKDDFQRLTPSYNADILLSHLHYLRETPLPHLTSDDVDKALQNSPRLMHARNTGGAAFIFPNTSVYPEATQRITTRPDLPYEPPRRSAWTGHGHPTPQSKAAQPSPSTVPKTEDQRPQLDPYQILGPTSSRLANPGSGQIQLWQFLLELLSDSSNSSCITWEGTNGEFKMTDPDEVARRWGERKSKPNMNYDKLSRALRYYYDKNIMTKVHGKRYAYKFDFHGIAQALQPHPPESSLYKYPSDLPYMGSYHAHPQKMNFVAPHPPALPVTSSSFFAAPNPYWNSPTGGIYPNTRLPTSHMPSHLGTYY
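His-tagged ERG Ets domain (1 uM in the protein solution; 300mM KCl, 50mM Tris-HCl, 1mM EDTA, 1mM DTT, pH 7.5) received compound, then a probe mix of 5 nM fluorescein-DNA and 100nM Texas-615-DNA. Fluorescence polarization was read for both dyes.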
FUS suppressor = suppressors of FUS proteinopathy in yeast. Potency, µM (highest dose often 76.6 µM), most hits filed as activators. actives 0.24% (n = 390,000). S. cerevisiae FUS-expressing, growth rescue, OD600, 24 h. AID 1347120;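 note: plate controls were DMSO vehicle for no effect and reference control for full effect; nearly all actives have a fitted effect of over 55% in size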
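Quantitative HTS measuring growth restoration of FUS-toxic yeast. Galactose-induced cells (OD 0.005) were exposed 24hr at 30C to compounds at several concentrations, then absorbance at 600 nm was recorded.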
Active calls of the source: *; i = inactive; ? = inconclusive; . = no result given; [ ] = dose if it differs, or a comment. Unless noted, calls come from the whole dose curve; as a rule, active = well fitted curve in the direction sought with a large enough effect; inconclusive = small, poorly fitted or top-dose-only effect, or another doubt; inactive = no such curve, though single readings can be large; an effect the other way counts as inactive or inconclusive. Potency is the fitted concentration of half-maximal effect.

SMILES	aSyn yeast inh	TDP43 rescue	Mito fusion act	Abeta yeast res	ERG-DNA inh	FUS suppressor
O=C(Cc1c(Cl)cccc1Cl)Nc1ccncc1	2%	-16%	3%	i	-2%	i
Cc1cc(C)c(S(=O)(=O)N2CCN(C(=O)c3ccc(-n4nc(C)c(Cl)c4C)cc3)CC2)c(C)c1	27%	?	.	i	6%	16µM*
CCC1CCCCN1C(=S)NC(=O)c1cc(Br)ccc1Cl (configuration not stated)	?	28µM*	10%	11µM*	-1%	i
S=c1[nH]nc(CCc2ccccc2)n1Cc1ccccc1	8%	10%	-5%	i	5%	i
COC(=O)C(C(=O)OC)[C@H]1C=C[C@@H](C(=O)NS(=O)(=O)c2ccc(C)cc2)N(C(C)=O)C1	.	.	.	.	.	i
COc1cc(OC)cc(C(C)c2ccc(C)cc2)c1 (configuration not stated)	.	.	.	.	.	i
CC(=O)c1cccc(Nc2nc(-c3sc(C)nc3C)cs2)c1	-6%	11µM*	6%	i	4%	i
COc1ccc(CNC2CCC23CCCCC3)cc1OC (configuration not stated)	.	.	.	.	.	i
COC(=O)[C@]12C[C@H](CC(=O)NCc3cccs3)C(=O)N(Cc3cccc4ccccc34)C1=C[C@H](C(C)(C)C)O[C@@H]2C	.	.	.	.	.	10µM*
Nc1nc(Nc2ccccc2F)sc1C(=O)c1ccccc1	-17%	22µM*	-15%	?	-5%	i
Cc1cccc(NC(=S)NCc2ccco2)n1	1%	?	4%	13µM*	-4%	i
O=C(Cc1ccccc1)NC(=S)Nc1ccc(OC(F)F)cc1	-7%	25%	0%	11µM*	3%	i
CN1CCC(N[C@@H](Cc2ccccc2)C(=O)NCCCc2ccccc2)(C(=O)NCCc2c[nH]c3ccccc23)CC1	.	.	.	.	.	i
CCOC(=O)c1[nH]c(C)c(CCC(=O)Nc2cccc(C(F)(F)F)c2)c1C	.	23%[9.22 µM]	.	i	0%	i
Nc1ccn(Cc2cccc(F)c2)n1	3%	16%	-3%	i	-3%	i
CSc1ccccc1NC(=O)C1(C)CCN1C(=O)Cc1ccc(Cl)cc1Cl (configuration not stated)	9%	0%	.	i	.	i
COc1ccc(Cn2ccc3ccc(-c4ccc5ccn(C(=O)c6ccccc6)c5c4)cc32)cc1	.	.	.	.	.	i
CCCC12CN3CC(C)(CN(C1)C31CCCCC1)C2=O	0%	12%	-1%	i	2%	i
O=C(NCc1ccccc1)O[C@H]1CC[C@@]23CCCN2C(=O)CCC[C@H]3C1	.	.	.	.	.	i
FC(F)(F)c1cccc(NC(=S)NCC2COc3ccccc3O2)c1 (configuration not stated)	-29%	35µM*	-12%	i	3%	i
COCCN1Cc2cccc(C(=O)Nc3ccc(Cl)cc3Cl)c2C1=O	.	16µM*	.	i	6%	i
Cc1ccc(-n2nnnc2-c2ccccc2)cc1	-8%	?	1%	i	4%	i
CCc1ccc(CNC(=O)CSc2c3c(nc4ccc(Cl)cc24)CCCC3)cc1	.	?	.	i	1%	i
COc1cc2c(cc1OC)-c1cc(=Nc3c(C)cc(C)cc3C)n(C)c(=O)n1CC2	-7%	.	18µM*	.	.	.
CC(C)(Oc1ccc(Cl)cc1)C(=O)NNC(=O)c1ccc(Br)o1	2%	14µM*	6%	i	-4%	i
SMILES	aSyn yeast inh	TDP43 rescue	Mito fusion act	Abeta yeast res	ERG-DNA inh	FUS suppressor
CC(C)NC(=O)C1(C)CCN1Cc1cccc(Cl)c1 (configuration not stated)	-5%	14%	.	i	.	i
CCc1ccccc1NC(=O)CSc1ncc2c(n1)-c1ccccc1N(C)S2(=O)=O	.	17%	.	i	-3%	i
COc1ccc(NC(=O)c2cc(-c3cc(F)ccc3OC)n[nH]2)cc1OC	-2%	35µM*	.	i	.	i
O=C(/C=C/c1c(F)cccc1Cl)c1ccc(F)cc1	-14%	5%	-1%	i	3%	i
O=C1c2cc3c(cc2CCC1c1ccc2c(c1)OCO2)OCO3 (configuration not stated)	-4%	16µM*	.	i	.	i
O=C(NCc1ccccc1)C1=C[C@@H](c2csc3ccccc23)C[C@@H](OCc2ccc(CO)cc2)O1	6%	11%	0%	i	0%	i
CN(Cc1ccccc1)C(=O)c1ccc(NC(=O)Cc2ccc(NC(=O)C3CCCN(C(=O)CCc4ccccc4)C3)cc2)cc1 (configuration not stated)	0%	26%	.	i	-2%	i
Cc1ccc(NC(=O)c2cnc(N3CCCC3)nc2C)cc1F	.	?	.	i	-5%	i
COc1ccc(S(=O)(=O)NCc2cccn2Cc2cc(C)ccc2C)cc1OC	.	35µM*	.	i	-4%	i
Cc1ccc2nsnc2c1NS(=O)(=O)c1c(C)ccc2nsnc12	13%	3%	14%	i	8%	i
O=C(NCc1ccco1)c1cccc2c(-c3ccc(F)c(F)c3)coc12	1%	14µM*	.	i	.	i
Cc1ccc2nc(CSc3nnc(NC(=O)COc4ccccc4)s3)cc(=O)n2c1	.	9%	.	i	1%	i
O=C(N[C@H]1C/C=C\C[C@@H](CC(=O)N(CCO)Cc2ccccc2)C(=O)N[C@H](Cc2c[nH]c3ccccc23)COC1=O)OCC1c2ccccc2-c2ccccc21	-4%	24%	.	i	1%	20µM*
Cc1cc2cc(CNC(=O)c3ccc(S(=O)(=O)N4CCCC4)cc3)ccc2n1C	3%	4%	1%	i	?	i
Cc1cccc(NC(=O)c2ccc(N3CCOCC3)c([N+](=O)[O-])c2)n1	2%	?	3%	i	1%	i
Cc1ccc(CCC(=O)Nc2ccc(Br)cc2)o1	-5%	28%	1%	i	2%	i
COc1ccc(CNC(=O)C2=C(C)C(=O)OC23CCN(C(C)=O)CC3)cc1	.	-3%	.	i	-1%	i
O=C(c1cc([N+](=O)[O-])ccc1Cl)N1CCN(c2ccccc2)CC1	5%	7.9µM*	5%	i	-8%	i
COC(=O)C1=NN(C(=O)c2ccc(C)cc2)C(O)(c2ccc(Cl)cc2)C1 (configuration not stated)	11µM*	?	13%	i	.	?
COc1ccc2[nH]c3c(Cl)ncnc3c2c1	27%	13µM*	-18%	i	-5%	.

Screens: PubChem BioAssay, National Center for Advancing Translational Sciences (NCATS)
